The full ranking holds about 110,000 compounds; the median of “z-score” is about -0.1, and the highest 2% start at about 2. For the sample, the highest values were picked, then their nearest neighbours and some compounds at random. Calls of active or inactive are those of the source.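 Rule for the calls: active = z-score in the third read window above 3 or below -3; inactive = the rest.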

Chain of Metabotropic glutamate receptor 8 (Rattus norvegicus) (P70579 whole entry, looked up): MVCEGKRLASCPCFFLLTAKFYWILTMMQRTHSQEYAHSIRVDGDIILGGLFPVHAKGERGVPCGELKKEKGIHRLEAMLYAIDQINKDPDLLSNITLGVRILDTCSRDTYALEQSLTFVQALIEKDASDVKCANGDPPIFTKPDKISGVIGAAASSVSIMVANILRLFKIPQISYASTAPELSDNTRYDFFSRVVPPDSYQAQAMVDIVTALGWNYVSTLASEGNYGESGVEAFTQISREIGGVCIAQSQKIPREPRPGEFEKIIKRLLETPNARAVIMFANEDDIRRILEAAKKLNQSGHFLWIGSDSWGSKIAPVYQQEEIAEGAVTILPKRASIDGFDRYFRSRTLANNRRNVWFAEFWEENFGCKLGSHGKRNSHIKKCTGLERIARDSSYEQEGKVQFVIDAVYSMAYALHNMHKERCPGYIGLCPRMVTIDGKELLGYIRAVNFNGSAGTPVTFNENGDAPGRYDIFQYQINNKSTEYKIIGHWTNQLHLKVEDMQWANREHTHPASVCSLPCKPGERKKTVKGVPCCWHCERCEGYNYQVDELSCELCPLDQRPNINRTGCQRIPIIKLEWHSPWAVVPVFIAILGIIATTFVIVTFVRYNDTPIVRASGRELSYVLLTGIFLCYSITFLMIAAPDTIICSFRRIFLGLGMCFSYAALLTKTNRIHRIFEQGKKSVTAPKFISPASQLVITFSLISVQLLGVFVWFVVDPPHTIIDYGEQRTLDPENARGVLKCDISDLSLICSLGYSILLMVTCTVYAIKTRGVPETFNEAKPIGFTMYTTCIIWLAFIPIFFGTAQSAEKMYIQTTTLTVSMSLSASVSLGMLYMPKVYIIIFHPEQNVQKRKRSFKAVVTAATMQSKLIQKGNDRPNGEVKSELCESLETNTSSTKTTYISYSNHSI

The experiment concerns the target Metabotropic glutamate receptor 8 (Rattus norvegicus) (UniProt P70579). As to the kind of experiment: mGluR8 Gi/Go-coupled signaling modulation – cell-based, rat, thallium flux, HTS, primary screen (AID 488969). Conditions: HEK293 rat mGluR8, GIRK (G protein-gated inwardly rectifying potassium channel) thallium flux, FluoZin2; at 10 µM; stronger effect = higher value; submaximal glutamate (EC20) added with thallium.
As to `Cc1ccc(S(=O)(=O)N2CCN(C(=O)N(c3ccccc3)c3ccccc3)CC2)cc1`, the z-score is -0.559. The compound `Cc1cc(SC(C)C(=O)NCC(=O)Nc2ccc(F)c(F)c2F)nc2ccccc12` (stereo unspecified) displayed a z-score of -0.101. The compound `COc1cc(/C=C2/SC(N)=NC2=O)ccc1Oc1ccc([N+](=O)[O-])cc1[N+](=O)[O-]` returned a z-score of -0.644. As for `O=C(Nc1ncc(Br)s1)C(Cc1ccccc1)n1cccc1` (stereo unspecified), the z-score was 7 (active).

Regarding `CC(OC(=O)c1nsc(Cl)c1Cl)C(=O)NC(C)(C)C` (stereo unspecified), the z-score is 0.181. Regarding `O=C(CN1CCCC1)Nc1c2c(nc3ccccc13)N(Cc1ccccc1)CC2`, the z-score was determined as 1.74. For the compound `CC(C)Oc1cc(NC(=O)CS(=O)CC(=O)Nc2cccc(C(F)(F)F)c2)c(Cl)cc1Cl` (stereo unspecified), the z-score was found to be 2.75. The compound `Cc1nc(SCC(=O)N2CC(=O)Nc3ccccc32)c2c(C)c(C)sc2n1` gave a z-score of -0.286. For `COc1ccccc1NC(=O)CSc1nc(O)c(Cc2ccccc2)c(=O)[nH]1`, the z-score is 0.381. Turning to `O=C(NN=C1c2ccccc2-c2ccccc21)c1cccc(Br)c1`, the z-score is 4.19 (active). On to `Cc1sc2ncnc(N=Nc3c(O)[nH]c4ccccc34)c2c1C`, for which the z-score is -0.0288.

`COC(=O)c1[nH]c2ccc(F)cc2c1NC(=O)CCN1CCN(Cc2ccc3c(c2)OCO3)CC1` displayed a z-score of -0.752. Under `CN(CCC#N)C(=S)Nc1ccc(Oc2ccccc2)cc1` stands -0.139; under `O=C(Cc1ccccc1)Nc1nc2ccccc2s1`, 0.548.

As to `OC(COCCC12CC3CC(CC(C3)C1)C2)CN1CCCCC1` (stereo unspecified), the z-score was -0.152. `O=C(CCCCCNS(=O)(=O)c1ccc(Br)cc1)NCCN1CCOCC1` registered a z-score of 0.263. The compound `Cc1cccc2sc(N(CCN(C)C)C(=O)/C=C/c3cccs3)nc12` registered a z-score of -0.145. Compound `S=c1nc[nH]c2c1[nH]c1ccccc12` came in with a z-score of 0.0879.

`O=C(CCl)Nc1ccccc1Sc1ccccc1` showed a z-score of -0.216. In turn, `O=[N+]([O-])c1cccnc1N1CCC(c2cc(-c3cccc(C(F)(F)F)c3)n[nH]2)CC1` yielded a z-score of -0.378. With `CC1CCC(n2c(=S)[nH]c3ccccc3c2=O)CC1` (stereo unspecified) the figure was 8.55 (active). As for `CCn1c(NC(=S)Nc2ccccc2)nc2ccccc21`, the z-score is 15.2 (active).

In the case of `CC(C)=CC(=O)Nc1nnc(-c2ccccc2)s1`, the z-score is -0.169. With `COc1ccccc1NC(=O)CC1COc2ccccc2O1` (stereo unspecified), the z-score is 0.0423. In turn, `CCCCOc1nc(N)nc(-c2ccccc2)n1` yielded a z-score of -0.634. Consider `O=S(=O)(c1ccccc1)N1CCN(C(=S)Nc2ccc(F)cc2)CC1`, for which the z-score was 3.37 (active). Take `CCOC(=O)c1ccc(NC(=O)c2ccccc2)cc1`: the z-score worked out at -0.0754. `COc1cccc(C(=O)NC(C)c2ccc(Br)cc2)c1` (stereo unspecified) returned a z-score of -0.143. Regarding `Cc1ccc(NS(=O)(=O)c2ccc3c(c2)C(=O)c2ccccc2C3=O)c(C)c1`, the z-score is -0.0521. For `COc1ccc(S(=O)(=O)Cc2ccc(C(=O)NCc3cccnc3)o2)cc1`, the z-score was -0.0868. The compound `COC(=O)c1ccc(C(=O)OC)c(NC(=O)COC(=O)CC2CC3CCC2C3)c1` (stereo unspecified) had a z-score of -0.338. In the case of `COc1cc(OC)cc(C(=O)Nc2nc(-c3ccccc3)c(-c3ccccc3)o2)c1`, the z-score was 3.64 (active). With `CCOc1ccc(NC(=O)CSc2nnc(C3CC3)n2N)cc1`, the z-score stood at 0.0098. `CCOC(=O)c1c(-c2cccs2)csc1NC(=O)CNCCN1CCOCC1` registered a z-score of -0.205. Compound `Cc1[nH]n(-c2ccccc2)c(=O)c1C=Nc1cnc2ccccc2c1` yielded a z-score of 0.416. As to `O=C(CN1C(=O)c2ccccc2C1=O)Nc1ccc2c(c1)OCO2`, the z-score came to -0.335. The compound `CCOC(=O)C1CCN(S(=O)(=O)c2ccc(OCC(=O)OC)cc2)CC1` displayed a z-score of 0.845. `Cc1occc1C(=O)Nc1cccc(C(=O)O)c1` displayed a z-score of -0.0368. On to `O=C(NC(=S)N1CCOCC1)C12CCC3CC(CC(C3)C1)C2`, for which the z-score came out at 0.411.

For `CCCCCn1c(CN(C)Cc2ccccc2)nc2c1c(=O)n(C)c(=O)n2C`, the z-score was 0.218.

As to `CCOC(=O)C1CCN(C(=O)NC23CC4CC(CC(C4)C2)C3)CC1`, the z-score was 3.31 (active). With `CC(C)CCNc1nc2c(cc1C#N)COC(C)(C)C2` the figure was -0.377. `CCOc1cc(C)c(S(=O)(=O)Nc2ccc(F)cc2)cc1C`: the z-score turned out to be 0.564.

In turn, `Oc1c(Cl)cc(Cl)cc1C=Nc1ccccc1N1CCCC1` yielded a z-score of 0.0524. In the case of `CC(C)C(NS(=O)(=O)c1cccc2nsnc12)C(=O)NCc1ccc2c(c1)OCO2` (stereo unspecified), the z-score was -0.269. In the case of `Cc1cccc(C)c1NC(=O)CSc1nc2ccccc2c(=O)[nH]1`, the z-score came to 0.493.

In turn, `CC1CC1C(=O)OCC(=O)NC(=O)NCc1ccco1` (stereo unspecified) returned a z-score of -0.131. Turning to `CCOC(=O)c1c(NC(=S)NC)sc2c1CC(C)(C)SC2`, the z-score was 12.5 (active). Consider `C=CCn1c(-c2csc(-c3ccc(Cl)cc3)n2)n[nH]c1=S`, for which the z-score came out at 2.89. `CC1CC(C)(C)CC2(C1)NC(=O)N(CC(=O)NCC(c1ccco1)N1CCCCC1)C2=O` (stereo unspecified): the z-score was 0.771. Compound `O=S(=O)(c1ccc(Oc2ccc(Cl)cc2)c(S(=O)(=O)N2CCCCC2)c1)N1CCCCC1` displayed a z-score of -0.278. As for `CC(=O)N(C)c1nnc(-c2ccccn2)s1`, the z-score is -0.0164. With `CCn1cc(C2=NCCO2)c2ccccc21` the figure was 2.2; with `Cc1ccc(NC(=O)COC(=O)CNC(=O)c2ccc(Br)cc2)c(C)c1`, -0.336; with `Nc1nnnn1/N=C/c1ccc(N2CCCCC2)c([N+](=O)[O-])c1`, 1.18. Consider `CCC(=O)N/C(=N\OCc1ccc(F)cc1)c1nonc1NC(=O)CC`, for which the z-score is -0.064. Under `CC1(C)CC(=O)C2=C(C1)Oc1ncn(CCO)c(=N)c1C2c1ccccc1` (stereo unspecified) stands 0.471; under `CN(c1ccc(C(=O)NCCSCc2ccco2)cc1)S(C)(=O)=O`, -0.396. With `O=C(CNC(=O)c1ccccc1F)NCCOc1ccccc1Cl` the figure was -0.065; with `CCn1c(O)c(N=NC2=NC(=O)CS2)c2cc(C)ccc21`, 2.24; with `O=C(CSC1=Nc2ccccc2C2=NC(c3ccccc3)C(=O)N12)NC1CCCCC1` (stereo unspecified), -0.816. The compound `O=C(NNC(=O)c1ccc(Cl)cc1Cl)c1ccncc1` displayed a z-score of 0.97. Consider `COc1cccc(C(C(=O)NC2CCCC2)N(Cc2ccco2)C(=O)c2ccco2)c1OC` (stereo unspecified), for which the z-score is -0.188. The compound `Cc1ccccc1NC(=S)NC(C)CCc1ccccc1` (stereo unspecified) gave a z-score of 0.22. With `Cc1ccc(NC(=O)c2ccncc2)cc1[N+](=O)[O-]` the figure was -0.142; with `COc1ccc(NC(=O)C(=O)N/N=C/c2cc(C)n(-c3cccc(Cl)c3Cl)c2C)c(OC)c1`, -0.134; with `COc1ccc(NC(=O)c2cccnc2Sc2ccccc2)c(OC)c1`, -0.415.

As to `Cc1ccc(NC(=O)Cc2ccccc2Cl)cc1S(=O)(=O)N(C)C`, the z-score was 12.9 (active).

`O=C(CCCC(=O)NC1CCCC1)NC1CCCC1` came in with a z-score of -0.0851. With `CS(=O)(=O)Nc1ccc(C(=O)NC2CCCC2)cc1` the figure was -0.00695; with `CC(/C=N/NC(=O)c1ccc(CN2c3cccc4cccc(c34)S2(=O)=O)cc1)c1ccccc1` (stereo unspecified), -0.557; with `Cc1onc(-c2ccccc2Cl)c1C(=O)Nc1cccc2nsnc12`, 1.17. Under `Cc1c(Cl)cccc1NC(=S)NC1CCN(Cc2ccccc2)CC1` stands -0.67; under `Cc1ccc(S(=O)(=O)NC(C)C(c2cccs2)N2CCN(c3ccccc3)CC2)cc1` (stereo unspecified), -0.115. `CCCCN(C)S(=O)(=O)c1ccc(C(=O)Nc2nnc(-c3cccs3)o2)cc1`: the z-score is 7.18 (active). As to `COc1ccc(S(=O)(=O)NCCC(=O)NC2CCCCCCC2)cc1`, the z-score is 3.82 (active).

For the compound `O=C(C/C(=N\NC(=O)c1ccccc1Br)C(F)(F)F)c1cccs1`, the z-score was 0.65. Take `CC(=O)NS(=O)(=O)c1ccc(NC(=O)COc2ccc(C(=O)c3ccccc3)cc2)cc1`: the z-score is 0.359.

The compound `CS(=O)(=O)N(Cc1ccccc1)c1ccc(C(=O)NC2CCCCC2O)cc1` (stereo unspecified) showed a z-score of 0.252.

`O=S(=O)(NCc1ccccc1)c1ccc(Cl)c(S(=O)(=O)NCc2ccccc2)c1` yielded a z-score of 0.165. `O=C(C1CCCN1S(=O)(=O)c1cccc2cccnc12)N1CCN(c2ccccc2)CC1` (stereo unspecified) gave a z-score of -0.0642. For `O=C(CSc1nc2ccccc2c(=O)n1-c1ccccc1)N1CCCC1`, the z-score was -0.689.

On to `O=C1OCCC1Sc1nnc(-c2ccccc2)o1` (stereo unspecified), for which the z-score worked out at -0.134. Turning to `CCCOc1ccc(C2c3c(oc4ccccc4c3=O)C(=O)N2CCN(CC)CC)cc1OC` (stereo unspecified), the z-score was 0.615. The compound `Cc1c(C(=O)N/N=C/C(C)C)[nH]c2c([N+](=O)[O-])cccc12` gave a z-score of -0.722. The compound `CCOc1ccc2cc(C(=O)c3ccccc3)c(=O)oc2c1` returned a z-score of -0.201. Take `COC(=O)C1=C(C(=O)c2ccccc2)C(c2ccc(OC)c(OC)c2)Nc2nnnn21` (stereo unspecified): the z-score was 0.0695. With `CC1CN(Cc2ccccn2)CCC1=O` (stereo unspecified) the figure was -0.215; with `Cc1ccc(-c2noc(CCC(=O)NCC3CCN(Cc4cccc(C)c4)CC3)n2)cc1`, 2.64. With `COc1ccc(C)cc1NC(=S)NNC(=O)c1ccccc1Cl` the figure was 0.678. With `CC1=C(C(=O)OC(C)C)C(c2cccs2)C(C(=O)OC(C)C)=C(C)N1` the figure was -0.281; with `C/C=C/COC(=O)c1[nH]c2c(c1C)C(=O)CC(c1ccco1)C2` (stereo unspecified), -0.237. As for `O=C1NC(c2ccccc2)C(C(=O)c2cccs2)C(O)(C(F)(F)F)N1` (stereo unspecified), the z-score was determined as -0.23. Take `O=C(NC1(C(F)(F)F)NC(=O)N(C2CCCC2)C1=O)C1CC1` (stereo unspecified): the z-score is -0.129. Turning to `CCCOc1ccc(C(=O)NNC(=S)NC(=O)CC)cc1`, the z-score was 3.01 (active). On to `Cc1nc2ccccc2cc1C(=O)O`, for which the z-score amounted to 0.0939. With `O=c1c2ccccc2nc(-c2cccc(Cl)c2)n1O`, the z-score was 1.74.

On to `COc1cccc(NC(=O)Nc2cccs2)c1`, for which the z-score was 1.67. For `CCCn1nnc(NC(=O)COc2ccc(C3CCCCC3)cc2)n1`, the z-score came to 2.04. `CCn1c(-c2csc(-c3ccc(Cl)cc3)n2)n[nH]c1=S` registered a z-score of 1.31.

Consider `CCS(=O)(=O)Nc1ccc(-c2nnc(SCC(=O)c3ccc(NC(C)=O)c(OC)c3)o2)cc1`, for which the z-score is 4.64 (active). `CCCCN(CCCC)S(=O)(=O)c1ccc(C(=O)Nc2nnc(COC)o2)cc1` had a z-score of 1.03. `CCCNC(=S)Nc1ccc(Oc2ccccc2)cc1` showed a z-score of 0.463. In turn, `Cn1c(NC(=O)COc2ccccc2)cc(=O)n(C)c1=O` returned a z-score of 0.597. The compound `CN(C)c1ncnc2c1ncn2C1OC(CO)C(O)C1O` (stereo unspecified) displayed a z-score of -0.162.

Compound `CC1CN=C2C(C(=O)Nc3ccccc3)=C(O)CC(c3ccccc3)N21` (stereo unspecified) yielded a z-score of 2.31. Under `C=CCc1cccc2cc(C(=O)N(C)C)c(=O)oc12` stands 0.176.

In turn, `c1cc(-c2nnc3n2CCCCC3)ccn1` yielded a z-score of 0.91. With `CCOC(=O)N1CCN(CC(O)COCc2ccc(OC)c(OC)c2)CC1` (stereo unspecified) the figure was 0.0416; with `Cc1nccn1CC(O)Cn1c2ccccc2c2ccccc21` (stereo unspecified), 2; with `Cc1nn(-c2ccccc2)c(Cl)c1/C=C1\SC(=S)NC1=O`, -0.842. In turn, `Cc1cc(C)c2nc(NC(=O)c3cccc(S(=O)(=O)N4CCc5ccccc54)c3)sc2c1` displayed a z-score of -0.315.

Regarding `Cc1ccsc1/C=N/n1c(COc2ccccc2)n[nH]c1=S`, the z-score came out at 0.533. Regarding `CCN1CCN(c2cc(C)c3cc(NC(=O)c4ccc(Br)o4)ccc3n2)CC1`, the z-score was 3.44 (active). For the compound `O=C1CC(C(F)(F)C(F)(F)C(F)(F)C(F)(F)F)=Nc2ccccc2N1`, the z-score worked out at -0.248.

Consider `CCC1(c2ccc(Cl)cc2)NC(=S)N(c2ccccc2)N1` (stereo unspecified), for which the z-score is 4.78 (active).
